# Measured values published in PubChem BioAssay AID590 (National Center for Advancing Translational Sciences (NCATS), 2007).
# About 6,500 (11%) of roughly 59,000 compounds were called active. Roughly 15% stayed inconclusive and do not appear here. Rule as the data show it: active = max dye-equivalent concentration above about 10 nM; inconclusive = mostly about 1.1 nM to 9.6 nM; inactive = weaker than that. The list comes from a sample in which actives are over-represented; it also holds similar structures and randomly drawn compounds.
# Test: qHTS Assay for Spectroscopic Profiling in A350 Spectral Region
# Settings: Compound autofluorescence, 340/450 nm, Alexa 350 dye-equivalents; stronger effect = higher value
row,SMILES,max dye-equivalent concentration
1,CCS(=O)(=O)n1nc(-c2ccccc2)nc1SCc1ccccc1,inactive
2,Cn1c(=O)[nH]c(=O)c2c1nc(NCCCn1ccnc1)n2Cc1cccc(Br)c1,inactive
3,Cc1ccc(S(=O)(=O)N2CCN(C(=O)CCC(=O)NC3CCCc4ccccc43)CC2)cc1 (stereo not given),inactive
4,O=C(Nn1cnc2ccccc2c1=O)c1ccc(F)cc1Cl,inactive
5,CC1CCCCC1NC(=O)CCS(=O)(=O)c1cccc2nonc12 (stereo not given),inactive
6,CN(CCc1ccccn1)S(=O)(=O)c1ccc2c3c(cccc13)C(=O)N2,790 nM (active)
7,COC(=O)c1cnn2c(C(F)(F)F)cc(-c3ccco3)nc12,870 nM (active)
8,Cc1nc2nc(COc3ccccc3)[nH]n2c(=O)c1Cc1ccccc1,inactive
9,CCOC(=O)Cn1c2c(c(-c3ccccc3OC)cc1=O)CCCC2,inactive
10,CCOC(=O)CSc1nc2c(sc(=S)n2CCc2ccccc2)c(=O)n1Cc1ccco1,inactive
11,Cn1cc(-c2nc3cnc(N4CCNCC4)nc3n(CCc3ccccc3)c2=O)c2ccccc21,inactive
12,CN(C)CCNC(CC(=O)Nc1ccc(Cl)c(Cl)c1)C(=O)O (stereo not given),inactive
13,CCOc1ccccc1NC(=O)CCc1ccc(C)o1,inactive
14,Cc1cc(Cl)ccc1OCC(=O)Oc1c(Cl)c(Cl)c(Cl)c(Cl)c1Cl,inactive
15,CCc1ccc2oc(-c3ccc(N)cc3)nc2c1,140 nM (active)
16,Cc1cccc(C(=O)Nc2ccc(CC(=O)O)cc2)c1,inactive
17,Cc1ccc2nc(NC3=NCN(CCc4ccccc4)CN3)nc(C)c2c1,inactive
18,CC(=O)Oc1ccc2c(C)c(CC(C)O)c(=O)oc2c1 (stereo not given),21000 nM (active)
19,CN(c1nc2ccccc2n2c(-c3ccco3)nnc12)S(=O)(=O)c1ccccc1,39 nM (active)
20,CCOC(=O)c1ccc(NC(=O)CSc2ncccn2)cc1,inactive
21,COCCCNC(=O)Cn1cc(C(=O)C2CC2)c2ccccc21,inactive
22,N#Cc1ccc(CSc2nnc(-c3ccccn3)n2-c2ccc(Cl)cc2)cc1,inactive

row,SMILES,max dye-equivalent concentration
1,CCOc1ccc(N=C2SC(C(=O)O)CC(=O)N2C)cc1 (stereo not given),inactive
2,O=C(COC(=O)c1ccc(Oc2ccccc2)cc1)Nc1nnc(-c2ccccc2)o1,inactive
3,COc1ccc(NC(=O)c2c(C)oc3c2CCCC3)cc1,inactive
4,Cn1cccc1C(=O)NC(=O)COC(=O)Cc1coc2ccc3ccccc3c12,38 nM (active)
5,Cc1noc(C)c1C(=O)OCC(=O)/C=C1\N(C)c2ccccc2C1(C)C,210 nM (active)
6,C/C(O)=C\c1nc(=O)c2c(C)cc(C)nc2n1-c1ccccc1,44 nM (active)
7,O=C(OCCN1CCOCC1)C1(c2ccccc2)CCCCC1,inactive
8,O=C1c2ccccc2C(=O)C1c1ccccc1,inactive
9,Cn1c(=O)n(C)c2cc(C(=O)Nc3ccc4c(c3)OCO4)ccc21,inactive
10,Cn1c(=O)c2c(nc(OCc3cccnc3)n2Cc2ccccc2)n(C)c1=O,inactive
11,Cc1cc(C(=O)OCC(=O)NCc2ccco2)c(C)n1-c1ccccc1,inactive
12,CCC(c1nnnn1Cc1ccco1)N(Cc1cc2cc(OC)ccc2[nH]c1=O)C1CCCCC1 (stereo not given),21 nM (active)
13,CC1Cc2cc(/C(O)=C3\C(=O)C(=O)N(CCN4CCOCC4)C3c3ccccc3F)ccc2O1 (stereo not given),inactive
14,CCC(=O)c1ccc(OCC(O)CN2CC(C)OC(C)C2)cc1 (stereo not given),inactive
15,CN(C)c1ccc(CNC23CN4CN(CN(C4)C2)C3)cc1,inactive
16,O=C(Cn1cnc2c(cnn2-c2ccccc2)c1=O)NCc1ccccc1,inactive
17,COc1cc(C2C(C(=O)c3sc(C)nc3C)=C(O)C(=O)N2CCN(C)C)cc(OC)c1OC (stereo not given),inactive
18,CC(C(=O)O)N1C(=O)c2cccc3cccc1c23 (stereo not given),14 nM (active)
19,CCN(CC)S(=O)(=O)c1cccc(C(=O)Nc2cc(C)nn2-c2nc(C)cc(C)n2)c1,inactive
20,COC(=O)C1=C(C)NC(=O)NC1/C=C/c1ccccc1 (stereo not given),inactive
21,COc1ccc2[nH]cc(CCNc3ncnc4ccc(-c5ccccc5CN(C)C)cc34)c2c1,inactive
22,CCOC(=O)C1C(=O)C=C(c2ccc(OC)cc2)CC1c1ccco1 (stereo not given),11 nM (active)

row,SMILES,max dye-equivalent concentration
1,Cc1noc(C)c1C(=O)Nc1ccccn1,inactive
2,CC1(C)C2CCC1(C)C(OC(=O)CCn1ccnc1)C2 (stereo not given),inactive
3,CCN(CC)P(=O)(/C(Cl)=C\Nc1c(C)n(C)n(-c2ccccc2)c1=O)N(CC)CC,inactive
4,CCOc1ccc2nc(NC(=O)CSc3nc4c(c(=O)n(C)c(=O)n4C)n3CC)sc2c1,inactive
5,COC(=O)c1sc(NC(=O)c2csc3c2CCCC3)nc1C,inactive
6,CC(C)C(c1nnnn1Cc1ccccc1)N1CCC(C(N)=O)CC1 (stereo not given),inactive
7,Cc1ccc(OCC(=O)Nc2ccc(-c3nnc(-c4ccco4)o3)cc2)cc1,inactive
8,CCOC(=O)c1c(-n2cnnn2)sc(C)c1C,inactive
9,Cc1nc(Nc2ccc3c(c2)OCCO3)c2nnn(Cc3ccccc3Cl)c2n1,980 nM (active)
10,Cc1noc(C)c1-c1nccc(N2CCOCC2)n1,inactive
11,CC(Sc1nc2ccccc2c(=O)n1Cc1ccco1)C(=O)c1ccccc1 (stereo not given),inactive
12,COc1ccc(Cn2cccc(NC(=O)Nc3ccc(C#N)cc3)c2=O)cc1,inactive
13,O=C(CCOc1ccccc1)NCc1ccccc1,inactive
14,FC(F)(F)c1cccc(Nc2ncnc3ccccc23)c1,inactive
15,OCCCNC(c1ccccc1)c1ccc(O)cc1 (stereo not given),inactive
16,NC(=O)CSC1=Nc2ccccc2C2=NC(CCC(=O)NCc3ccc(F)cc3)C(=O)N12 (stereo not given),420 nM (active)
17,COc1cc(C2C(C#N)=C(N)Oc3n[nH]c(-c4ccccn4)c32)cc(OC)c1OC (stereo not given),inactive
18,Cc1nc(NCCN)c(C#N)c2c1COC(C)(C)C2,16 nM (active)
19,O=C(COc1ccc2oc3c(c2c1)CCCC3)Nc1ccccn1,inactive
20,Nc1nnnn1/N=C/c1cccs1,inactive
21,Cc1cccn2c(=O)c3cc(C#N)c(=O)n(CCCN4CCOCC4)c3nc12,12000 nM (active)
22,COc1ccccc1N1CCN(Cc2nnnn2CCc2ccccc2)CC1,inactive

row,SMILES,max dye-equivalent concentration
1,COc1ccc(COC(=O)c2n[nH]c3ccccc23)cc1F,inactive
2,CCOc1ccc(NC(=O)N2CCN(CC)CC2)cc1,inactive
3,CN1C(=O)C[C@H](c2ccccc2)C1=O,inactive
4,CCOC(=O)N1CCN(Cc2oc(CO)cc(=O)c2O)CC1,inactive
5,CCCOC(=O)C1=C(C)NC2=C(C(=O)C(C(=O)OC)C(C)C2)C1c1ccc(N(C)C)cc1 (stereo not given),22 nM (active)
6,CN(C)/C=C/c1c(C#N)c(=O)ncn1Cc1ccccc1,inactive
7,CCOC(=O)Cc1c(C)nc2c(C#N)c(C)nn2c1C,11 nM (active)
8,COc1ncc2nc(-c3ccc(Cl)cc3)c(=O)n(C)c2n1,34 nM (active)
9,CCOC(=O)CSc1nnc(CNC(=O)c2cccs2)n1-c1cc(OC)ccc1OC,inactive
10,COc1ccc(OC)c(N=Cc2c(O)[nH]c3ccccc23)c1,64 nM (active)
11,CCCCNc1nc2ccccc2nc1NS(=O)(=O)c1cccs1,61 nM (active)
12,O=C(CSc1nnc(-c2c[nH]c3ccccc23)n1-c1ccc(F)cc1)NCc1ccco1,inactive
13,Cc1cc(C)n(-c2ccc(Cl)c(C(=O)O)n2)n1,inactive
14,Cc1cccn2c(=O)c3cc(C#N)c(=NC(=O)c4cccnc4)n(CC4CCCO4)c3nc12 (stereo not given),4000 nM (active)
15,c1ccc2c(Nc3ccncc3)nc(-c3ccc4c(c3)OCO4)nc2c1,11 nM (active)
16,COCCNc1ncnc2ccc(-c3ccccc3CN(C)C)cc12,inactive
17,CCOC(=O)N1CCN(C(=O)CN(C2CCCCC2)S(C)(=O)=O)CC1,inactive
18,CCNc1nc(NCC)nc(N(C)n2cnnc2)n1,inactive
19,CCc1c(C)sc(NC(=O)c2ccc(Br)o2)c1C(=O)OC,190 nM (active)
20,Nc1ccc(SCCN2C(=O)c3ccccc3C2=O)cc1,inactive
21,C[C@]1(O)CC[C@H]2[C@H]3CC=C4N5CCN=C5CC[C@@]4(C)[C@H]3CC[C@@]21C,inactive
22,CC(C)(C)NCC[C@@H](O)c1cc(C(F)(F)F)nc2c(C(F)(F)F)cccc12,inactive

row,SMILES,max dye-equivalent concentration
1,CCOC(=O)N1CCC(NC(=O)Cc2cn(C)c3ccccc23)CC1,inactive
2,COC(=O)c1c(NC(=O)CSc2nncs2)sc2c1CCCCC2,inactive
3,CC1Cc2ccccc2N1C(=O)Cn1cnc2ccccc2c1=O (stereo not given),inactive
4,O=c1c2cc3c(=O)n(CC4CCCO4)c(=O)c3cc2c(=O)n1CC1CCCO1 (stereo not given),inactive
5,Cc1cc(NC(=O)COn2nnc3ccccc32)no1,inactive
6,CCC(c1nnnn1Cc1ccccc1)N(Cc1cc2cc(OC)ccc2[nH]c1=O)CC1CCCO1 (stereo not given),32 nM (active)
7,CCOC(=O)N1CC=C2C(C#N)=C(N)C(C#N)(C#N)[C@H](c3cccs3)[C@H]2C1,35 nM (active)
8,CC(C)c1cc(CN(C)C)c(O)c(C(C)(C)C)c1,inactive
9,Cc1ccc(S(=O)(=O)NCc2cn3ccsc3n2)c(C)c1,inactive
10,CCOC(=O)Cc1csc(NC(=O)C(C)(C)C)n1,inactive
11,CCN(C(=O)CSc1ncn[nH]1)c1cccc2ccccc12,inactive
12,CCOc1cc(C)c(Cl)cc1S(=O)(=O)n1nnc2ccccc21,inactive
13,COC(=O)c1ccc(NC(=O)CSc2nnc(CNc3ccc(OC)cc3)n2C)cc1,inactive
14,O=C(Nc1ccc(-c2nnc(-c3ccccc3)o2)cc1)C1CCCO1 (stereo not given),inactive
15,C=CCn1c(COc2ccccc2F)nnc1SCC(=O)N1CC(=O)Nc2ccccc21,inactive
16,CCOc1ccc2cc(C#N)c(SCC(=O)OC)nc2c1,31 nM (active)
17,O=C(Nc1ccccc1F)C1C2C=CC3(O2)C1C(=O)N(c1cccnc1)C3C(=O)NC1CCCCC1 (stereo not given),inactive
18,O=C(Nc1cnccn1)c1cccnc1,inactive
19,COC(=O)C1=C(N)Oc2cc(C)oc(=O)c2C1c1cccnc1 (stereo not given),inactive
20,CC1=C2C(=O)OC(c3ccoc3)C2(C)CCC1 (stereo not given),inactive
21,COc1ccc(C2N=C(N)N=C(N)N2c2ccccc2)cc1OC (stereo not given),inactive
22,CCCn1c(C(O)c2cc(OC)ccc2OC)nc2ccccc21 (stereo not given),inactive
